Many of the other results were omitted from the sample, so hits are more common in it than they were.
TbPYK inhibitor = blocks Trypanosoma brucei pyruvate kinase. Q57TT1. TbPYK enzyme, Kinase-Glo Plus ATP luminescence, 45 min. Potency, µM (titrated, usually from 76.8 µM), usual class: inhibitors. actives 0.12% (n = 410,000); active = well fitted curve in the direction sought with a large enough effect; inconclusive = small, poorly fitted or top-dose-only effect, or another doubt; inactive = no such curve, though single readings can be large; an effect the other way counts as inactive or inconclusive; also: nearly all actives have a fitted effect of over 50% in size
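ADP (130 uM final) triggers the TbPYK reaction after compound addition; incubation is 45 min at room temperature. Kinase-Glo Plus is then added and luminescence imaged. Normalized data are fitted to concentration-effect curves.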
Shiga inhibitor = inhibitors of Shiga toxin in Vero cells; Vero cells, Shiga toxin protein synthesis inhibition reporter; inhibition, % at 38.7 µM; actives 9.2% (n = 290,000); AID 2315; in the data active = inhibition mostly above about 28%, no sharp cut-off; inactive = mostly below about 43%
SARS PLpro yeast = inhibitors of SARS-CoV papain-like protease in yeast | S. cerevisiae expressing SARS-CoV PLpro, growth rescue | AID 485353 | Potency, µM (series often up to 32.9 µM), most hits filed as activators | actives 0.19% (n = 330,000); also: nearly all actives have a fitted effect of over 55% in size
NS1 function inh = inhibitors of influenza NS1 protein function | actives 0.4% (n = 270,000) | Potency, µM (highest dose often 46.1 µM) | AID 2326; also: actives are rising curves; nearly all actives have a fitted effect of over 50% in size
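A cell-based growth assay was used: compounds that relieve NS1-induced slow growth of budding yeast raise OD600. Assay medium was yeast nitrogen base with ammonium sulphate and -URA supplement, pH 6.0, with 2% galactose.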
LmPK inh = LmPK (Leishmania mexicana) enzyme inhibition; Q27686; purified LmPK, Kinase-Glo ATP luminescence, 1 h; Potency, µM (highest dose often 57.5 µM), usual class: inhibitors; actives 0.37% (n = 290,000); AID 1721; active = well fitted curve in the direction sought with a large enough effect; inconclusive = small, poorly fitted or top-dose-only effect, or another doubt; inactive = no such curve, though single readings can be large; an effect the other way counts as inactive or inconclusive
Target sequence (Q27686 whole entry, looked up): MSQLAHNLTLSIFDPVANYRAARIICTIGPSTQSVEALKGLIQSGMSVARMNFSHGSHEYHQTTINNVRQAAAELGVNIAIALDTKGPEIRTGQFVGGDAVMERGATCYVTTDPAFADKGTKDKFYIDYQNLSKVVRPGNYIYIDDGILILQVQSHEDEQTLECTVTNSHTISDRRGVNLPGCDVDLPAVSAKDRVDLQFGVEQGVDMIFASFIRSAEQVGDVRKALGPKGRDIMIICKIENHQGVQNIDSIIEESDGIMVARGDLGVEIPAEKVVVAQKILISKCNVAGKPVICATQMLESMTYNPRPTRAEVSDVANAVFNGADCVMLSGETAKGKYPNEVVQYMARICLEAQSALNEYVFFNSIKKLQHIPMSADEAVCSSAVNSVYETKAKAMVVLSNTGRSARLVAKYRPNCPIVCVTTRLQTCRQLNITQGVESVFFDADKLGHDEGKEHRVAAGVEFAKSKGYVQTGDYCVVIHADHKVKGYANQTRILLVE
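Purified LmPK (0.1 nM) converted ADP (0.1 mM) to ATP with PEP (0.5 mM) in imidazole buffer pH 7.2 with KCl and MgCl2, 1 h at room temperature. ATP was read by Kinase-Glo luminescence; data normalized to uninhibited and no-enzyme controls.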
CHX counter = counter-screen hit for Shiga toxin inhibitors, cycloheximide. cell reporter, cycloheximide protein synthesis inhibition counterscreen. max response, %. actives 12% (n = 300,000); in the data active = max response mostly above about 13%, no sharp cut-off; inactive = mostly below about 14%; also: read at 38.3 µM for the half of the compounds with a filed dose
Hits are given with their value; – = inactive; ? = inconclusive; · = no result given; [ ] = another dose, or the depositor's remark. Unless noted, calls follow the shape of the full dose curve.

SMILES	TbPYK inhibitor	Shiga inhibitor	SARS PLpro yeast	NS1 function inh	LmPK inh	CHX counter
CN(/N=C/c1ccc([N+](=O)[O-])o1)c1ccccc1	–	–	–	·	–	33.3
CCCn1c(O)c(N=NC(=O)c2ccco2)c2ccccc21	–	53	–	–	–	–
Cc1ccc(-n2c(C)cc(C(=O)NS(=O)(=O)c3ccc(C)cc3)c2C)cc1	–	–	–	–	–	–
FC(F)(F)c1ccc2c(c1)NCC1CCCN21 (centres undefined)	–	–	–	–	–	17
CC1=C/C(=N\OS(=O)(=O)c2ccccc2)C(C)=CC1=O	–	–	–	–	–	8.3
COc1cc(Cl)c(C)cc1NC(=O)COC(=O)c1ccc(CN2CCCC2=O)cc1	–	·	–	·	·	·
COc1ccc(N2CCN(c3ccc(C(=O)O)cc3[N+](=O)[O-])CC2)cc1	–	–	–	–	–	12
Cc1cc(=O)[nH]c(SCC(=O)Nc2nc3c(s2)CCCC3)n1	–	–	–	–	–	–
O=C(CSCc1ccccc1)N=Nc1c(O)[nH]c2ccccc12	–	–	–	–	–	27
CCN1CCN(C(=S)Nc2ccc(Cl)cc2Cl)CC1	–	–	–	–	–	24.9
COC(=O)c1c(SC)nc2ccccc2c1OCc1ccc(C)cc1C	–	·	·	·	·	·
COc1ccc(/C=C2\CCCCC2=O)cc1	–	·	·	·	·	·
OCc1ccc(-c2ccc(-c3ccc(CO)s3)o2)s1	·	41.6	·	·	·	53.2
COc1cccc(NC(=O)CN(C)C(=O)CCNC(=O)c2ccccc2OC)c1	–	·	·	·	·	·
O=C1CCSC2(C(=O)N(Cc3ccc(F)cc3)c3ccccc32)N1c1ccc(F)c(F)c1 (centres undefined)	–[15.4 µM]	·	·	·	·	·
O=C(O)Cc1ccc(C(=O)c2ccc(Cl)cc2Cl)s1	–	–	–	·	–	–
Cc1ccc(C(=O)/C=C/c2ccc3ncccc3c2)cc1	–	47.1	–	–	–	48.5
Cc1ccccc1NC(=O)COc1ccc2c(c1)OC(C)(C)CC2=O	–	34	–	–	–	38
O=c1ccccn1CCOc1ccc(Cl)cc1	–	35.2	–	–	–	32.5
Cc1cc2ncc(C(=O)Nc3ccsc3C(=O)O)c(C)n2n1	?	–	–	·	25.1µM	17.6
Cc1[nH]n(-c2ccccc2)c(=O)c1/C=N/NC(=O)COc1ccccc1[N+](=O)[O-]	–	–	14µM	–	–	–
CN(C)C(=O)Oc1ccc(C(=O)c2ccccc2)cc1	–	42	–	–	–	40
O=C(NC(=S)Nc1cccc(Cl)c1Cl)C1CC1	–	–	–	–	–	–
Cc1nnsc1C(=O)N1CCN(c2ccc(F)cc2)CC1	–	–	–	–	–	–
Cc1ccc(-c2csc(N3CCC[C@@H]3C(=O)NCCn3c(-c4ccncc4)nc4ccccc43)n2)cc1	–	–	–	–	–	–
SMILES	TbPYK inhibitor	Shiga inhibitor	SARS PLpro yeast	NS1 function inh	LmPK inh	CHX counter
CC(C)(C)c1ccc(NC(=O)c2ccccc2)c([N+](=O)[O-])c1	–	122	–	·	–	35
CCCCC[C@H]1CN(Cc2ccccc2)C(=O)[C@@H]1CC(=O)NCc1ccccc1	–	–	–	–	–	–
c1ccc(-c2cn3c4c(sc3n2)CCCC4)cc1	–	–	–	–	14µM	12
COCCNC(=O)CSc1ccc(-c2nc3ccccc3[nH]2)cn1	–	–	–	?	–	–
COc1cc(/C=N/NS(=O)(=O)c2ccc(C)c([N+](=O)[O-])c2)ccc1O	–	122	–	·	–	36
CCc1ccc(C(O)c2ncc(-c3cccc(OC)c3)[nH]2)cc1 (centres undefined)	–	·	·	·	·	·
CCOC(=O)c1cc(-c2ccc(C)cc2)n(CC(=O)Nc2ccc(OC)cc2OC)c1C	–	·	·	·	·	·
O=C(CCN1CCCCC1)N1CCc2c([nH]c3ccccc23)[C@H]1c1cccnc1	·	·	·	–	·	·
OC(Cc1ccccc1Br)c1ncc(-c2ccc(Cl)cc2)[nH]1 (centres undefined)	–	·	·	·	·	·
CC(=O)NC(NC(=S)Nc1ccc(N=Nc2ccccc2)cc1)C(Cl)(Cl)Cl (centres undefined)	–	71	–	–	–	60
O=C(CN1CC[n+]2c(-c3ccccc3)csc21)c1ccc(Br)cc1	–	–	–	?	–	–
O=C(Cn1nnc(-c2ccccc2)n1)N/N=C/c1cc([N+](=O)[O-])ccc1O	–	–	?	–	–	–
O=C(c1cccc(OCc2ccccc2)c1)N1CCOCC1	–	–	–	·	–	12.9
O=C(C=Cc1ccccc1O)c1ccccc1O	–	·	·	·	·	·
Nc1cc(-c2ccc(Br)cc2)nc2cc(-c3ccccc3)nn12	–	92.6	–	·	–	–
COc1ccc([C@@H]2[C@@H]3C(=O)N(C(C)(C)C)C(=O)[C@@H]3[C@]3(CC(C)C)C(=O)N(c4cccc(Br)c4)C(=O)N23)cc1	–	–	–	–	–	–

Screening results: PubChem BioAssay, National Center for Advancing Translational Sciences (NCATS)
